Results as given in PubChem BioAssay (NCI).
About 83,000 compounds went through this panel and 20% of them were active in at least one assay; those are over-represented in the sample as a whole.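 The endpoint reported here, percent growth, reads 100 for growth as untreated, 0 for no net growth and -100 for all cells dead.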 Values without a mark were called inactive. The source made the active and inactive calls. The calls were made as follows: active = growth percent below 10; inactive = the rest.

Key:
Assay in all cases: NCI-60 one-dose screen, 48 h (100 = growth as untreated, 0 = no growth, -100 = all killed)
[1] = test system: DU-145 prostate; conditions: 10 µM unless noted
[2] = test system: K-562 leukemia; conditions: 10 µM unless noted
[3] = test system: MALME-3M melanoma; conditions: 10 µM unless noted
[4] = test system: MDA-MB-231 breast; conditions: 10 µM unless noted
[5] = test system: RXF 393 renal; conditions: 10 µM unless noted
[6] = test system: SF-268 CNS; conditions: 10 µM unless noted
[7] = test system: SF-295 CNS; conditions: 10 µM unless noted
[8] = test system: SF-539 CNS; conditions: 10 µM unless noted
[9] = test system: UACC-257 melanoma; conditions: 10 µM
[10] = test system: HCT-15 colon; conditions: 10 µM unless noted
[11] = test system: HT29 colon; conditions: 10 µM unless noted
[12] = test system: SNB-75 CNS; conditions: 10 µM unless noted
[13] = test system: SNB-19 CNS; conditions: 10 µM unless noted
[14] = test system: U251 CNS; conditions: 10 µM unless noted
[15] = test system: PC-3 prostate; conditions: 10 µM unless noted
[16] = test system: SK-MEL-5 melanoma; conditions: 10 µM unless noted
[17] = test system: UACC-62 melanoma; conditions: 10 µM unless noted
[18] = test system: LOX IMVI melanoma; conditions: 10 µM unless noted
[19] = test system: SK-MEL-28 melanoma; conditions: 10 µM unless noted
[20] = test system: M14 melanoma; conditions: 10 µM unless noted

Row | Structure (SMILES) | growth [1] | growth [2] | growth [3] | growth [4] | growth [5] | growth [6] | growth [7] | growth [8] | growth [9] | growth [10] | growth [11] | growth [12] | growth [13] | growth [14] | growth [15] | growth [16] | growth [17] | growth [18] | growth [19] | growth [20] [%]
1 | Cc1[nH]nc2ccc(-c3nc4cnc(N5CCN(C)CC5)cn4c3Nc3ccc(F)cc3Br)cc12 | 51.8% | 5.31% (active) | 76.8% | 8.94% (active) | 63.3% | 75.8% | 66.3% | -54.9% (active) | 78.8% | 27.8% | 4.1% (active) | 82.7% | 45.4% | 14.4% | 47.6% | 75.4% | 17.9% | -10.4% (active) | 62.8% | –
2 | CCC(CC)N1C(=O)/C(=c2\sc3n(c2=O)C2C(NN=3)N(CC)C(=O)N2CC)c2ccccc21 (stereo not drawn) | 7.43% (active) | 9.31% (active) | 70% | 32.8% | 9.61% (active) | 35.7% | 7.59% (active) | 3.34% (active) | 69.6% | 10.4% | 5.44% (active) | -4.75% (active) | 26.4% | 27.1% | 33.7% | -20.1% (active) | 15.2% | 17.9% | 58.6% | –
3 | Cc1ccc(NC(=O)c2ccc(CN3CCN(C)CC3)c(C(F)(F)F)c2)cc1Oc1ccc(-c2[nH]nc3ncnc(N)c23)cc1 | 95.3% | 2.49% (active) | -12% (active) | 67.5% | 42.3% | 88% | 82.8% | 60.2% | 58.5% | 28.8% | -8.89% (active) | 93.3% | 99.2% | -27.7% (active) | 78.7% | 73% | 82.6% | -85.3% (active) | 68.6% | –
4 | CN1C(=O)N(C)C2Nn3c(s/c(=C\c4ccccn4)c3=O)=NC21 (stereo not drawn) | 111% | 108% | 82.4% | 99.5% | 110% | 103% | 104% | 101% | 96% | 99.9% | 110% | 105% | 100% | 105% | 99.1% | 102% | 90.6% | 99.6% | 104% | –
5 | CCN(CC)c1ccc2cc(C(=O)NCCOCCOCCOCCn3cc(CCC(=O)Nc4ccc(C(=O)c5ccc(NC(=O)OC(C)(C)C)cc5)cc4)nn3)c(=O)oc2c1 | 61.8% | 38.3% | 83.9% | 53.7% | 69.8% | 65% | 43.3% | 79.5% | 63.1% | 72.7% | 77.9% | 94.6% | 75.7% | 69.8% | 39.4% | -17.2% (active) | 32.1% | 26.7% | 82.6% | –
6 | Cc1ccc(-n2cc(/C=C/C(=O)c3ccc(S(C)(=O)=O)cc3)c(-c3ccc(S(C)(=O)=O)cc3)n2)cc1 | 104% | 27% | 50.3% | 86.5% | 97.9% | 104% | 97.2% | 88.8% | 100% | 37.6% | 70.5% | 102% | 89.8% | 95.6% | 86.6% | 94.4% | 78.1% | 74.5% | 92.9% | –
7 | N#Cc1c(NC(=O)c2ccccc2C(F)(F)F)sc2c1CCC(=O)C2 | 33.8% | 10.9% | -17.3% (active) | 3.09% (active) | -23.8% (active) | 18.9% | 11% | -28.9% (active) | -9.8% (active) | -32.3% (active) | 8.88% (active) | 20.1% | 15.5% | 16.3% | 13% | -75.5% (active) | -26.9% (active) | 6.27% (active) | -14.9% (active) | –
8 | Cc1nn(-c2ccccc2)cc1/C=N/Nc1nc(Nc2ccccc2)nc(Nc2ccc(S(N)(=O)=O)cc2)n1 | 9.14% (active) | 9.56% (active) | -25.6% (active) | -20.8% (active) | -20.4% (active) | -7.97% (active) | 10.7% | -71.1% (active) | 55.3% | 7.54% (active) | 5.91% (active) | 44.8% | 7.01% (active) | -22.3% (active) | 1.45% (active) | -44.3% (active) | -27.8% (active) | -25.7% (active) | -13.9% (active) | –
9 | O=c1oc2ccc(-c3ccc(F)cc3F)cc2c(=O)n1-c1ccc(F)c(F)c1 | 17.5% | 10.8% | -14.6% (active) | 7.85% (active) | -28.4% (active) | 13.7% | -12.6% (active) | 11.9% | -14.9% (active) | 3.09% (active) | 88.8% | 14.9% | 12.2% | 11.9% | 13.3% | -77.4% (active) | -12.8% (active) | 17.8% | 19.9% | –
10 | C#Cc1ccc(NC(=O)c2ccc(/C=C/C(=O)c3nccn3C)cc2)c(F)c1 | 27.5% | 12% | 89.8% | 23.6% | 10.5% | 28% | 26.1% | -22.5% (active) | 64.7% | 7.76% (active) | 15.8% | 17.7% | 23% | 5.03% (active) | – | 60.5% | 29.9% | -60.8% (active) | – | –
11 | NS(=O)(=O)c1ccc(-n2cc(CC=O)nn2)cc1 | 107% | 93.6% | 108% | 103% | 99.5% | 102% | 98.6% | 99% | 102% | 99.8% | 101% | 90.1% | 102% | 102% | 100% | 100% | 95.7% | 98.9% | 114% | –
12 | CS(=O)(=O)c1ccc(-c2nn(-c3ccccc3)cc2/C=N/NC(=O)c2ccncc2)cc1 | 88.8% | 62.5% | 95.5% | 104% | 78.2% | 101% | 102% | 101% | 96.7% | 69.5% | 101% | 89% | 96.5% | 105% | 98.2% | 105% | 82.4% | 101% | 105% | –
13 | COc1ccc(-c2nn(-c3ccccc3)cc2/C=C/C(=O)c2ccc(NC(=O)CCCCCCC(=O)NO)cc2)cc1 | 97.6% | 84.6% | 137% | 99% | 63.8% | 108% | 119% | 105% | 114% | 80.5% | 94.4% | 96.6% | 106% | 106% | 95.8% | 101% | 94.9% | 90.4% | 113% | –
14 | Cn1c2ccccc2c2c3c(c4c5ccc(Br)cc5oc4c21)C(=O)N(O)C3=O | 86.1% | 61.7% | 113% | 94.5% | – | 78.6% | 53.4% | 96.2% | 94.2% | 74.6% | 86.6% | 54.3% | 69.5% | 60.5% | 65.8% | 75.6% | 49.2% | -88.8% (active) | 105% | 89.3
15 | COC1=C(c2ccccc2)C(=O)C(OC)=C(c2ccccc2)C1=O | 117% | 77.2% | 112% | 94.5% | 106% | 106% | 100% | 102% | – | 97.6% | 95% | 56% | 101% | 91.6% | 96.2% | 103% | 97.1% | 95.2% | 117% | 98.9
